# Results: PubChem BioAssay AID1347426 (Functional Genomics Laboratory (NCATS/FGL), 2020)
# Hit rate of the full screen: of about 31,000 sequences, about 1,400 (4.5%) were called active. The sample as a whole holds a higher share of actives than the screen did. Values without a mark were called inactive.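 The calls were made as follows: active = median seed-adjusted z-score above 1 or below -1; inactive = the rest.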
# Assay: Novel Modifiers of Survival Motor Neuron (SMN) Protein: Gene Identification via Genome-wide siRNA Screen;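 also: luminescence tracks full-length SMN protein made from the SMN2 reporter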
# Settings: HEK293T SMN2-luciferase reporter, siRNA knockdown, 72 h; actives lie on both sides
# In short: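 Genome-wide siRNA screen (10418 genes, 3 siRNAs each, 1 pmol per well) by reverse transfection in HEK293T cells stably carrying an SMN2-luciferase reporter; luminescence after 72 hours, normalized to negative-control siRNA, log10-transformed, MAD-scored.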
row,Sequence,median seed-adjusted z-score
1,CUUCCUAGGUUACAAGUAATT against FAM84B,-0.431
2,CGGAGUUUGUUGAUAUCGATT against LGI2,0
3,CAAAUCGCCUAAUAAACUUTT against KRT33B,0.04
4,GGGAAGCACUGGUCGAAGATT against DTD1,-1.58 (active)
5,GAAUGCUCCUUUACCAGAATT against GRB10,-0.0341
6,GGCUUUGAGCAUAAGAUCATT against MAP3K10,0.201
7,AGAACAACCUGGACUAUAUTT against PPP5C,0.473
8,GCAGAAAACUCACCCGAGATT against PCDHB7,0.365
9,GGACAUGUGCGUCUACCGATT against HOXD13,0.116
10,GCCACGAAAAUCAAUGAGATT against EDF1,0.0783
11,CAACCAACAUUUACAUAUUTT against OPRK1,-1.08 (active)
12,AGUACGAUCUUGACUUCAATT against ENO3,-0.142
13,GGUAGUCUAUCACUUCGAATT against TRIM37,-0.108
14,AGAAAGGUUUUACUACAAUTT against POLR2C,-2.95 (active)
15,GUAUCAUGGAUGGAAAAGATT against ASRGL1,0
16,GGGUACAAGUUACCUAAUATT against TDRD6,0
17,CAAUGUUCCUCUACCUCUATT against MAL2,-0.604
18,GGUGUCACCCUGUGAAUUUTT against MAP1S,0.0941
19,GAGUGGAGCGUACAUCCUATT against ZXDA,-0.0748
20,CUACCGAGAUUUUAGAUGATT against POLE,-1.55 (active)
21,GACUAAUGAACUACUAAAATT against HMMR,0.389
22,ACAGCGACCUUGCAAAGAATT against ZNF496,-0.971
23,CAGUCGGAUCCAGAGCUGATT against GCHFR,-0.559
24,AGAUUGUCCUCAACUUCAATT against NRP2,0.477
25,CCAUCGUACCUGUUACCAATT against KRIT1,-0.447
26,CCACGUGUCUAACACCAAUTT against KRT79,0.338
27,UGACCUUUCCUAUCUAUAATT against MCART6,0.714
28,GGUUACAAGUGUAUAACAATT against CD59,0.79
29,GCCUUCUACACUUACAUGATT against EVX1,1 (active)
30,GGACGAUGUCUACAGCCUATT against SIN3B,0.509
